Measurements from PubChem BioAssay AID2275 (Broad Institute, 2010).
The campaign covered roughly 30,000 compounds. About 190 (0.63%) were called active. Cut-off read from the data, not from the text of the source: active = viability loss activity score above about 50%; inconclusive = no clear call, values can overlap the other calls; inactive = below about 35%. What follows is part of a selection rich in actives, with near analogues and random picks from the rest.

Test: cytotoxicity in HRASV12-transformed BJ fibroblasts – cell-based, luminescence, CellTiterGlo ATP, primary screen (AID 2275);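 note: higher score means fewer live cells and less ATP luminescence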
Conditions: BJeLR fibroblasts viability, 48 h, active compounds read high, HRASV12, hTERT and SV40 LT/ST transformed, concentration not given here
For O=C(O)CSc1nnc(COc2ccc(Cl)cc2)n1-c1ccc(Br)cc1, the viability loss activity score was 0.406% (inactive). With C=CCC(c1cc(Cl)ccc1N)S(=O)(=O)c1ccc(C)cc1 (centres undefined) the viability loss activity score was 0.759% (inactive). With Oc1ccc(CN2CCCC2)c2cccnc12 the viability loss activity score was -4.68% (inactive). With Cc1cc(Nc2ccc(Cl)cc2)c2ccccc2n1 the viability loss activity score was 12.6% (inactive). In the case of CN1/C(=C/C(=S)C(C)(C)C)Sc2ccccc21, the viability loss activity score is reported as 0.712% (inactive). In the case of O=S(=O)(Nc1ccccc1C(F)(F)F)c1ccc2c(c1)CCO2, the viability loss activity score is reported as 2.04% (inactive). For O=C(CCSc1nc(-c2ccco2)cc(C(F)(F)F)n1)N1CCCCC1, the viability loss activity score was -3.03% (inactive). For CC(C)Nc1ccc(-n2nc3ccccc3[n+]2[O-])cc1, the viability loss activity score was 2.31% (inactive). With O=C(NCCc1ccccc1)c1nnc(Cc2ccc(F)cc2)o1 the viability loss activity score was -0.807% (inactive). In the case of CCCCN(C)S(=O)(=O)c1ccc2c(c1)oc(=O)n2C, the viability loss activity score is reported as -1.52% (inactive). With COC(=O)c1ccccc1Oc1c(F)c(F)nc(N2CCOCC2)c1F the viability loss activity score was 2.06% (inactive). In the case of O=C(Nc1ccncc1)c1cccc(COc2ccc3ccccc3c2)c1, the viability loss activity score is reported as 12.1% (inactive). For CCCCS(=O)CSc1nc(-c2ccc(OC)cc2)cc(-c2ccccc2)c1C#N (centres undefined), the viability loss activity score was -8.8% (inactive). For Cc1oc2cc(Br)c(OC(=O)c3ccco3)cc2c1C(=O)OC(C)C, the viability loss activity score was -1.39% (inactive). With Cc1ccccc1NC(=O)Nc1ccccc1N1CCCCC1 the viability loss activity score was 1.43% (inactive). With CN(Cc1ccccc1)C(=O)c1cc(-c2ccc(Cl)cc2)on1 the viability loss activity score was 3.08% (inactive). In the case of CCN(/C=C1\SC(=S)N(c2ccc(OC)cc2)C1=O)CC, the viability loss activity score is reported as -2.34% (inactive). With COc1ccc(S(=O)(=O)N(C)C[C@H]2Oc3ccc(NS(C)(=O)=O)cc3C(=O)N([C@H](C)CO)C[C@H]2C)cc1 the viability loss activity score was 4.8% (inactive). In the case of CCCCn1c(-c2ccc(Br)cc2)nc2ccccc21, the viability loss activity score is reported as -1.15% (inactive). For Cc1ccc(S(=O)(=O)N(C)C[C@@H]2Oc3c(NC(=O)NC(C)C)cccc3C(=O)N([C@H](C)CO)C[C@H]2C)cc1, the viability loss activity score was 0.297% (inactive). For C[C@H]1O[C@@H](O[C@H]2[C@@H](O)C[C@H](O[C@H]3[C@@H](O)C[C@H](O[C@H]4CC[C@]5(C)C6C[C@@H](O)[C@]7(C)[C@@H](C8=CC(=O)OC8)CC[C@]7(O)C6CC[C@@H]5C4)O[C@@H]3C)O[C@@H]2C)C[C@H](O)[C@@H]1O (some centres undefined), the viability loss activity score was 129% (active). For COc1ccc2c(c1)-c1c(ssc1=S)C(C)(C)N2C(C)=O, the viability loss activity score was 12.8% (inactive). With Cc1ccc(S(=O)(=O)Nc2ccc3c(c2)C(=O)N([C@@H](C)CO)C[C@@H](C)[C@@H](CN(C)S(=O)(=O)c2ccc(C)cc2)O3)cc1 the viability loss activity score was 3.23% (inactive). For CS(=O)(=O)c1sc(C(=O)Nc2ccccc2Cl)c2c1C=CCC2, the viability loss activity score was -1.24% (inactive). For Cc1cc(-c2nc(C)c(-c3nnc(SCC(=O)Nc4ccccc4)n3C)s2)no1, the viability loss activity score was -2.45% (inactive). With CCC1CCCCN1C(=O)c1ccc(F)cc1 (centres undefined) the viability loss activity score was 5.08% (inactive). For CCOc1ccc(NC(=O)Cn2c3c(c(-c4ccccc4)cc2=O)CCCC3)cc1, the viability loss activity score was 3.03% (inactive). In the case of COc1cc(S(=O)(=O)N2CCCCCCC2)ccc1-n1cnnn1, the viability loss activity score is reported as -2.51% (inactive). In the case of CC[C@H]1CN2CCc3cc(OC)c(OC)cc3[C@@H]2C[C@@H]1C[C@H]1NCCc2cc(OC)c(OC)cc21, the viability loss activity score is reported as 96.1% (active). For Cc1ccc(NC2CCCCC2NS(=O)(=O)c2ccccc2)cc1 (centres undefined), the viability loss activity score was 8.06% (inactive). With COc1ccc(S(=O)(=O)N(C)C[C@H]2Oc3ccc(N(C)C)cc3C(=O)N([C@@H](C)CO)C[C@@H]2C)cc1 the viability loss activity score was 0.729% (inactive). For C[C@@H]1CN([C@H](C)CO)C(=O)c2cc(NS(C)(=O)=O)ccc2O[C@H]1CN(C)C(=O)Nc1cccc2ccccc12, the viability loss activity score was -0.115% (inactive). With COc1ccc(CN(C)C[C@H]2Oc3c(NC(=O)C4CCCCC4)cccc3C(=O)N([C@@H](C)CO)C[C@@H]2C)cc1 the viability loss activity score was 0.512% (inactive). With CSc1c(CC(=O)Nc2ccc(C)cc2)[nH]c2ccccc12 the viability loss activity score was 1.08% (inactive). In the case of O=C(CC(O)(c1ccccc1)C(F)(F)F)c1ccccc1 (centres undefined), the viability loss activity score is reported as -2.63% (inactive). In the case of CN1c2ccccc2C(C)(C)C12Cc1cc(NS(=O)(=O)c3ccc(Cl)cc3)ccc1O2 (centres undefined), the viability loss activity score is reported as 0.312% (inactive). With Cc1ccccc1C(=O)Nc1ccc(NC(=O)c2ccc(C(C)(C)C)cc2)cc1 the viability loss activity score was -4.36% (inactive). With O=C(CCc1nc2sc3c(c2c(=O)[nH]1)CCCC3)NC1CCCC1 the viability loss activity score was 1.97% (inactive). In the case of CCN(C(=O)CSc1nc2ccccc2c2nc3ccccc3n12)c1cccc(C)c1, the viability loss activity score is reported as 0.323% (inactive). With CCS(=O)(=O)C(=C(Nc1ccccc1)Nc1ccccc1)S(=O)(=O)CC the viability loss activity score was 21.6% (inactive). With CC(c1ccccc1)N1C(=O)c2ccccc2C1Nc1ccc(F)cc1 (centres undefined) the viability loss activity score was -2.92% (inactive). For Cc1cc(Sc2nnc(C)s2)c2ccccc2n1, the viability loss activity score was 34.4% (inactive). For COc1ccc(-n2nc(C(=O)NC3CCCC(C)C3C)c3c4ccccc4n(C)c3c2=O)cc1 (centres undefined), the viability loss activity score was 0.653% (inactive). In the case of OC(CN1CCN(C2c3ccccc3-c3ccccc32)CC1)c1ccccc1 (centres undefined), the viability loss activity score is reported as 0.265% (inactive). In the case of COc1cc2c(cc1OC)C1CN3CCc4cc(OC)c(OC)cc4C3CN1CC2 (centres undefined), the viability loss activity score is reported as 18.2% (inactive). For CC1C=CCC2C(=O)N(c3cccc(Cl)c3)C(=O)C12 (centres undefined), the viability loss activity score was 0.408% (inactive). For Cc1ccc(-n2nnnc2-c2cnn(-c3ccccc3)c2C)cc1, the viability loss activity score was -4% (inactive). In the case of CC1=C(C(=O)Nc2ccccc2Br)C2(CCCCC2)OC1=O, the viability loss activity score is reported as -3.85% (inactive). In the case of CSc1cccc(NC(=O)CSc2nncn3c2cc2sccc23)c1, the viability loss activity score is reported as -1.6% (inactive). With O=C(O)c1ccc(CNCCc2ccccc2)s1 the viability loss activity score was 0.164% (inactive). With CN(C)c1ccc(C2CC(c3ccc(Br)cc3)=NN2S(C)(=O)=O)cc1 (centres undefined) the viability loss activity score was 6.95% (inactive). In the case of Cc1ccc(S(=O)(=O)n2c(C)cc(C(=O)O)c2C)cc1, the viability loss activity score is reported as -6.81% (inactive). For COc1ccc2[nH]c3c(=O)n(Cc4ccc(C(=O)NCc5cccnc5)cc4)c(=S)[nH]c3c2c1, the viability loss activity score was 2.75% (inactive). With O=C1C2=C(Nc3ccccc3S(=O)(=O)C2c2ccc(Cl)cc2)c2ccccc21 (centres undefined) the viability loss activity score was 0.962% (inactive).
